Screening results from PubChem BioAssay.
In the library only some 13% were active in any assay of this set; here they are far more common.
CHOP inhibitor = inhibitors of CHOP induction in ER stress response; CHO-K1 CHOP-promoter luciferase, tunicamycin-induced, 15-18 h; inhibition, % at 10 µM; hit rate 3.8% among 220,000; AID 2732;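 active = compounds that reduced the stress-induced luciferase reporter signal by more than about 70% of percent inhibition, limit read from the data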;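 note: 0% = tunicamycin plus vehicle and 100% = wells without tunicamycin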
WT yeast gro inh = growth inhibition of WT yeast, mitochondrial fusion screen | hit rate 2.1% among 190,000 | mitochondrial fusion phenotypic screen, WT strain | inhibition, % at 10 µM; in the data active = inhibition above about 58%; tested in S. cerevisiae
L major viab = reduces viability of Leishmania major promastigotes. resazurin fluorescence viability. inhibition, % at 10 µM. hit rate 9% among 200,000; in the data active = inhibition above about 50%;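 note: promastigotes grown with compound for 44 hours at 28 °C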
RAM inhibit = yeast RAM network inhibition; S. cerevisiae dse1pr::URA3 reporter, 5-FOA growth OD615, 2 d; analog-sensitive cbk1-as2 kinase mutant strain; inhibition, % at 50 µM; hit rate 1.8% among 190,000; AID 868;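 active = inhibition above a set limit, 3 SD over mean compound inhibition, cut at about 8.4% in these data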;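 note: 0% = DMSO-only wells with no growth and 100% = 10 µM 1-NA-PP1 full growth; inhibition rescues growth on 5-FOA so higher OD means more RAM inhibition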
* marks the source's active call; other numbers are inactive results; x = no result given.

SMILES	CHOP inhibitor	WT yeast gro inh	L major viab	RAM inhibit
O=C(N/N=C/c1cccs1)[C@H]1C[C@@H]1c1ccccc1	-10.7	-25.3	1.2	2.0
COc1cccc(NC(=O)Cn2c(=O)oc3cc(S(=O)(=O)N4CCCC4)ccc32)c1	21.0	x	x	x
CC1(CCc2ccccc2)NC(=S)N(c2ccc(Cl)cc2)N1 (configuration not stated)	-16.1	58.9*	-10.0	-0.1
Fc1cccc(CCN2C(=S)NC[C@@H]2CC2CCCCC2)c1	24.4	x	x	x
O=C(NCCCN1CCOCC1)C(=O)N/N=C/c1ccc2c(c1)OCO2	14.5	-15.4	1.4	-0.7
CCOC(=O)C(CC)(CC)C(=O)/C=C/c1ccc(Br)cc1	48.9	61.4*	83.0*	0.3
COC(=O)CSc1n[nH]c(-c2cccnc2)n1	0.6	2.9	-4.2	1.2
CCCOC(=O)C(=O)NNc1ccccc1	2.7	57.6	28.8	0.6
O=C(Nc1ccon1)c1csc2c1CCCC2	58.9	12.6	78.5*	0.0
CCOC(=O)/C(=N\Nc1ccccc1)c1csc(Nc2ccc(C)cc2)n1	28.6	-2.8	5.8	10.2*
COc1ccccc1/C=C/C=C1N=C(/C=C/c2ccc(Cl)cc2)OC/1=O	2.4	4.2	-4.0	7.9
COc1cccc(NC(=S)NCCc2ccccn2)c1	-29.8	0.1	-2.5	2.9
Cc1cc(C2=NNC(=NC3CC3)SC2)c(C)n1Cc1ccco1	95.5*	0.8	19.7	1.5
C=CCN1C(=O)/C(=C\c2ccc(Cl)cc2)N=C1SCC(=O)NCCC	75.7*	-1.8	13.8	2.2
O=C(COC(=O)c1ccc2c(=O)n3c(nc2c1)CCC3)NC1CCS(=O)(=O)C1 (configuration not stated)	7.4	-10.8	-0.1	0.1
CCOc1cc(C=O)cc(Br)c1OCC(N)=O	-2.2	-8.8	4.7	1.4
O=C(CSc1ccccc1)N/N=C/c1ccccc1O	34.3	7.2	-3.5	-0.5
COc1cc(/C=C/C(=O)OCC(=O)N2CCN(S(=O)(=O)c3ccc(C)cc3C)CC2)ccc1O	6.5	-23.8	97.8*	3.2
CCn1ncc(Br)c1C(=O)Nc1sc2c(c1C(=O)OC)CCC2	x	x	8.6	x
CC(Cl)C(=O)NNc1cccc(Cl)n1 (configuration not stated)	-19.8	58.3*	-8.1	0.6
O=C(c1ccc(S(=O)(=O)Cc2ccccc2F)c([N+](=O)[O-])c1)N1CCCCCC1	6.9	-10.8	14.7	1.4
Cc1cc(Cl)ccc1OCC(=O)N1CCCN(C(=O)COc2ccc(Cl)cc2C)CC1	26.4	73.0*	91.6*	1.6
O=C(Nc1ccccc1N1CCOCC1)c1cccnc1	10.4	-11.4	-6.2	0.9
COc1ccc(-c2cnnc(N/N=C/c3ccc(O)c(OC)c3)n2)cc1	7.1	20.4	53.6*	5.1
CN1/C(=C\C(=S)Nc2ccccc2)C(C)(C)c2ccccc21	-2.0	61.2*	41.9	0.1
SMILES	CHOP inhibitor	WT yeast gro inh	L major viab	RAM inhibit
OC(COc1ccccc1CNCc1cccnc1)CN1CCc2ccccc2C1 (configuration not stated)	4.9	8.6	9.4	0.9
COP(=O)(OC)c1nc(-c2ccccc2)oc1NCc1ccccc1	8.3	5.2	4.2	-0.1
COc1ccc(OC)c(-c2csc(NC(=O)CSc3ccc(Br)cc3)n2)c1	39.2	35.9	53.5*	7.1
CN1CCCN(Cc2ccccc2C(F)(F)F)CC1	-35.8	3.0	2.5	0.4
COc1cc(OC)c(-c2nn3c(-c4ccco4)nnc3s2)cc1OC	-3.0	4.2	82.3*	0.5
CCn1nnnc1SCC(=O)Nc1nc2ccc(OC)cc2s1	26.3	9.2	85.7*	1.9
O=C(NCCCN1CCOCC1)C(=O)NCc1ccccc1Cl	-7.5	-16.5	1.3	0.7
CC1(C)CC(NC(=S)Nc2ccc([N+](=O)[O-])cc2)CC(C)(C)N1	-2.7	-6.3	10.4	1.8
Cc1cccc(NC(=O)c2ccc(S(=O)(=O)N3CCOCC3)cc2)n1	11.4	1.1	2.5	3.1
Cc1ccc(CN(CC(=O)NC2CCCC2)C(=O)CSc2nnc(COc3ccccc3)o2)cc1	18.1	0.2	-5.3	8.7*
c1cncc(CNC2CCCc3ccccc32)c1 (configuration not stated)	-6.8	-7.9	43.0	0.3
CC(C)CNc1nc(SCC(=O)Nc2ccccc2)nc(N2CCOCC2)n1	20.3	-22.3	0.1	5.2
COc1ccc(C(O)c2coc3ccc(O)c(CN(C)C)c23)cc1 (configuration not stated)	10.5	14.2	99.7*	2.7
CCCCCc1cc(O)c2c(C)cc(=O)oc2c1	72.3*	-0.8	34.1	5.6
Cc1ccc(C)c2[nH]c(=O)c(C(c3nnnn3CCc3ccccc3)N3CCOCC3)cc12 (configuration not stated)	55.0	-4.5	100.1*	-1.0
CC(C)CNC(=S)N(Cc1ccco1)Cc1cc2cc3c(cc2[nH]c1=O)OCCO3	-5.7	-7.7	88.1*	-0.8
O=C(CN(Cc1ccccc1)S(=O)(=O)c1ccccc1)N/N=C/c1ccc2c(c1)OCO2	21.4	-0.8	63.3*	-0.5
O=C(NC(=S)NCc1cccnc1)c1cccc2ccccc12	7.6	-13.6	-4.3	-0.7
CCN(C(=S)NCc1ccccc1)c1cccc2ccccc12	16.4	43.4	43.2	8.1
CCOC(=O)C1=C(c2ccccc2)O/C(=C(\C(=O)OC)C(F)(F)F)S1	47.7	-14.8	-5.9	11.2*
Cc1cccc(-c2n[nH]c(=S)n2Cc2ccccc2)c1	0.9	72.0*	-8.4	1.6
O=C(Nc1ccc(Cl)cc1)Nc1cccc(C(=O)O)c1	79.4*	-13.2	-5.8	2.5
CN(C(=O)c1ccccc1C(=O)OCC(=O)NCc1ccccc1)C1CCCCC1	-15.0	1.0	67.4*	-0.8
Nc1ncc(-n2cncn2)c(-c2ccc(Cl)cc2)n1	6.2	2.4	-2.2	1.7
CC(C)c1ccc(O)c(NC(=O)c2ncn[nH]2)c1	6.1	8.0	-4.4	1.5
O=[N+]([O-])c1cc(Cl)cc(/C=N\Nc2ccccn2)c1O	93.3*	-13.9	98.0*	-0.8
O=[N+]([O-])c1cc(C(F)(F)F)cc([N+](=O)[O-])c1N1CCN(S(=O)(=O)c2ccccc2)CC1	40.0	1.0	51.3*	1.2
COc1ccc2[nH]c(=O)cc(C(=O)O)c2c1	-4.1	-8.3	-4.5	1.5
COc1ccc(CC(=O)NCc2nnc(SCc3ccc(C)cc3)n2C)cc1	-18.4	-4.4	8.5	0.5
CC1(C)OC2OC(C(=O)N/N=C/c3cc(Br)ccc3O)C3OC(C)(C)OC3C2O1 (configuration not stated)	38.6	-10.7	-2.4	1.5
